About 2,000 (0.91%) of roughly 220,000 compounds were called active. Inconclusive results (about 2%) are left out. Rule as the data show it: inconclusive = inhibition above about 80% without an active follow-up result; inactive = below that; test concentration not stated here. The list is a sample of the results. Measured potencies and affinities stand elsewhere.
Test: M. tuberculosis H37Rv growth inhibitors, H37Rv strain (AID 1626);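 also: bacteria incubated seven days before Alamar blue readout; 0% = bacteria only wells and 100% = bacteria with antibiotic wells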
Details: stronger effect = higher value, concentration not given here
In the case of `Cn1c(-c2ccccc2)c(C(=O)CC#N)c2ccccc21`, the inhibition is reported as 7.31% (inactive). In the case of `CCn1c(-c2ccccc2)c(C(=O)CCl)c2ccccc21`, the inhibition is reported as 76.1% (inactive). With `Cn1cc(C(N)=O)c2ccccc21` the inhibition was -2.82% (inactive). For `Cn1cc(C(=O)Cc2ccccc2)c2ccccc21`, the inhibition was 0.26% (inactive). In the case of `Cc1ccc(-c2ccc(NC(=O)C3C4C=CC(C4)C3C(=O)O)cc2)o1` (configuration not stated), the inhibition is reported as 66.8% (inactive). In the case of `COCCCN(CCC#N)C(=O)c1c(-c2c(Cl)cccc2Cl)noc1C`, the inhibition is reported as -10.4% (inactive). For `Cc1cc([N+](=O)[O-])ccc1NC(=O)c1cccc(NC(=O)C(C)C)c1`, the inhibition was 10.8% (inactive). With `COc1cc(NC(=O)c2ccc([N+](=O)[O-])cc2)ccc1NC(=O)C(C)C` the inhibition was 2.5% (inactive). For `COc1ccc(NC(=O)CCSc2nnc(C)s2)cc1`, the inhibition was -0.89% (inactive). For `CC(=O)Nc1ccc(S(=O)(=O)N2CCCC(C(=O)O)C2)cc1` (configuration not stated), the inhibition was 0.58% (inactive). In the case of `Fc1ccc(Oc2nc(-c3ccccc3)nnc2C(F)(F)F)cc1`, the inhibition is reported as -3.97% (inactive). With `CNc1nc(-c2ccccc2)nnc1C(F)(F)F` the inhibition was -2.77% (inactive). With `FC(F)(F)c1nnc(-c2ccccc2)nc1N1CCCC1` the inhibition was -1.21% (inactive). In the case of `FC(F)(F)c1nnc(-c2ccccc2)nc1Sc1ccc(Cl)cc1`, the inhibition is reported as 36.4% (inactive). In the case of `Cc1ccc(Sc2nc(-c3ccccc3)nnc2C(F)(F)F)cc1`, the inhibition is reported as 13.4% (inactive). In the case of `FC(F)(F)c1cccc(Oc2nc(-c3ccccc3)nnc2C(F)(F)F)c1`, the inhibition is reported as 8.03% (inactive). With `COC(=O)CC/C(O)=C1/C(=N)CC(C)(C)CC1=O` the inhibition was -9.88% (inactive). For `CC1CCN(CCCNC(=O)COc2cc(=O)n(C)c3ccccc23)CC1`, the inhibition was -0.28% (inactive). With `O=C(CCn1c(=O)c2sccc2n(CC(=O)OCc2ccccc2)c1=O)NCc1ccccc1` the inhibition was -4.57% (inactive). In the case of `CCC(=O)N(C1=C(NC)C(=O)c2ccccc2C1=O)C(C)C`, the inhibition is reported as 2.12% (inactive). In the case of `CC(=O)N(C1=C(N2CCOCC2)C(=O)c2ccccc2C1=O)c1ccc(C(=O)O)cc1`, the inhibition is reported as -1.19% (inactive). In the case of `CCC(=O)N(C1=C(NC(C)C)C(=O)c2ccccc2C1=O)C(C)C`, the inhibition is reported as 3.87% (inactive). With `CC(=O)N(Cc1ccc(F)cc1)C1=C(NCCc2ccccc2)C(=O)c2ccccc2C1=O` the inhibition was 16.5% (inactive). With `CCNC(=O)/C=C1\NC(C)(C)Cc2c1ccc1ccccc21` the inhibition was -3.91% (inactive). In the case of `O=C1OCCC1Sc1nc2ccccc2s1` (configuration not stated), the inhibition is reported as 6.97% (inactive). In the case of `O=C(CN1CCN(Cc2ccccc2Cl)C1=O)NCc1ccccn1`, the inhibition is reported as 1.55% (inactive). In the case of `O=C(NCC1CCCO1)C(c1ccc(F)cc1)N(Cc1ccc(F)cc1)C(=O)Cn1nnc(-c2cccs2)n1` (configuration not stated), the inhibition is reported as -8.2% (inactive).
